These results are taken from PubChem BioAssay (EPA / NIEHS).

Each structure is given as a SMILES string. Inconclusive results are not listed. The source holds several records for some structures; these can differ, active in one and inactive in another. Calls of active or inactive are those of the source. The calls were made as follows: active = hit-call score of the fitted dose curve at least 0.9, where 1 is the maximum; inconclusive = response in the unintended direction; inactive = score below 0.9.

Experiment [1] concerns the target human Adrenergic, Alpha 2c Receptor (Adra2C), ADRA2C (gene 152) (UniProt P18825). Description: NVS_GPCR_hAdra2C: NovaScreen (NVS) G Protein-Coupled Receptor Assay for human Adrenergic, Alpha 2c Receptor (Adra2C) (AID 2283259). Put shortly: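 Screened first in duplicate at 25 uM, with actives then run as concentration series. Membranes from Sf9 cells were exposed for 1 h, and displacement of radioligand was counted after filtration, using DMSO as baseline.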

Experiment [2] has as its target human Neurokinin, NK2 Receptor, TACR2 (gene 6865) (UniProt P21452). The experiment is described as follows: NVS_GPCR_hNK2: NovaScreen (NVS) G Protein-Coupled Receptor Assay for human Neurokinin, NK2 Receptor (AID 2283278).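 Also: actives reduce bound radioligand signal relative to DMSO baseline.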 Put shortly: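 Cell-free radioligand binding using receptor protein extracted from CHO cells; readings taken 4 hours after chemical dosing by filter-based scintillation counting. Primary screen ran single concentration (25 uM) in duplicate; actives followed up in concentration series, loss-of-signal versus DMSO baseline.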

Experiment [3] deals with human Thromboxane A2 Receptor (TXA2), TBXA2R (gene 6915) (UniProt P21731). Description: NVS_GPCR_hTXA2: NovaScreen (NVS) G Protein-Coupled Receptor Assay for human Thromboxane A2 Receptor (TXA2) (AID 2283282).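 Also: actives reduce bound radioligand signal relative to DMSO baseline.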 The gist of the method: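 Human platelet-derived receptor preparation incubated with test chemical and radiolabelled ligand for 1 hour, cell-free. Bound label was separated by filtration and counted; displacement relative to DMSO controls gave activity, screened at 25 uM, then titrated.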
human Thromboxane A2 Receptor (TXA2), TBXA2R (gene 6915), sequence (P21731 whole entry, looked up): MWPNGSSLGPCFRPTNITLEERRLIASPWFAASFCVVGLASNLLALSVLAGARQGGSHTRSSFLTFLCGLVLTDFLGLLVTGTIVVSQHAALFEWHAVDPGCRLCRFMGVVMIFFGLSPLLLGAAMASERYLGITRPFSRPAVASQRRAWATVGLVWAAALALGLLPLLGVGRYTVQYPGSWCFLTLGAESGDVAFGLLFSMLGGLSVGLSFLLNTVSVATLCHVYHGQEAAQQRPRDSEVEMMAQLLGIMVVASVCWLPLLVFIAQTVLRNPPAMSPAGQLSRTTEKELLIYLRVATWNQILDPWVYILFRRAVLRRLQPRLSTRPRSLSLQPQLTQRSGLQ

In experiment [4] the target is human Adrenergic, Beta 3 Receptor (Adrb3), ADRB3 (gene 155) (UniProt P13945). The experiment is described as follows: NVS_GPCR_hAdrb3: NovaScreen (NVS) G Protein-Coupled Receptor Assay for human Adrenergic, Beta 3 Receptor (Adrb3) (AID 2283262). The gist of the method: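 A cell-free filter binding assay read by scintillation counting, with displacement of a specific radioligand measured after 1 hour. The receptor source was SK-N-MC extracts (cells pretreated with isoproterenol and 8-bromo-cAMP). Compounds were first tested at 25 uM in duplicate and then in concentration series.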

The target of experiment [5] is D(1A) dopamine receptor (Homo sapiens) (UniProt P21728). Description: NVS_GPCR_hDRD1: NovaScreen (NVS) G Protein-Coupled Receptor Assay for human Dopamine Receptor D1 (DRD1) (AID 2283269). The gist of the method:
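Cell-free competition with radioligand, filter-trapped and scintillation-counted 1 h post-dose, using HEK293-derived human D1 preparation. Duplicate single-point testing at 25 uM first, then concentration series for actives; DMSO served as baseline, loss-of-signal scored.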

Experiment [6] has as its target human Dopamine Receptor D4.4 (DRD4.4), DRD4 (gene 1815) (UniProt P21917). Description: NVS_GPCR_hDRD4.4: NovaScreen (NVS) G Protein-Coupled Receptor Assay for human Dopamine Receptor D4.4 (DRD4.4) (AID 2283264). Put shortly:
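Filter-binding assay with a tritiated or iodinated ligand, cell-free receptor prepared from CHO, 1 hour. Loss of bound radioactivity versus DMSO; single 25 uM duplicate screen, then concentration-response for actives.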

The target of experiment [7] is human Histamine 1 Receptor (H1), HRH1 (gene 3269) (UniProt P35367). Description: NVS_GPCR_hH1: NovaScreen (NVS) G Protein-Coupled Receptor Assay for human Histamine 1 Receptor (H1) (AID 2283268). Put shortly:
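Filter-based scintillation detection of radioligand binding to human H1, 1 h incubation; chemicals screened in duplicate at 25 uM, then concentration-response; signal loss relative to DMSO taken as activity.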

The target in experiment [8] is human Opioid Receptor Delta 1 (Opiate D1), OPRD1 (gene 4985) (UniProt P41143). Description: NVS_GPCR_hOpiate_D1: NovaScreen (NVS) G Protein-Coupled Receptor Assay for human Opioid Receptor Delta 1 (Opiate D1) (AID 2283280). Put shortly: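 Membrane preparations from CHO cells bearing the human receptor were incubated 1 h with test chemical, and bound radioligand was counted after filtration. Actives from 25 uM duplicate screening were retested in concentration-response.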
human Opioid Receptor Delta 1 (Opiate D1), OPRD1 (gene 4985), sequence (P41143 whole entry, looked up): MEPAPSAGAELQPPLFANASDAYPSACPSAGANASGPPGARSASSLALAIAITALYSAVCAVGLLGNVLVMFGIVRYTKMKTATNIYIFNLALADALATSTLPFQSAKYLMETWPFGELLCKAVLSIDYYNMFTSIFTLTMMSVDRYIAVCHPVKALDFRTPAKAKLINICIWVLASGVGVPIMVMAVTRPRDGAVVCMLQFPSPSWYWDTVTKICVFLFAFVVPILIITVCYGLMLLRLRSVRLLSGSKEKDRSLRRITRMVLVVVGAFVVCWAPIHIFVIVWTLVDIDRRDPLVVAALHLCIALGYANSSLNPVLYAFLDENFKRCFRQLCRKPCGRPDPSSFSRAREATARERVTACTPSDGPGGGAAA

Experiment [9] concerns the target human Purinergic Receptor P2Y, P2RY1 (gene 5028) (UniProt P47900). The experiment is described as follows: NVS_GPCR_hPY2: NovaScreen (NVS) G Protein-Coupled Receptor Assay for human Purinergic Receptor P2Y (AID 2283281). The gist of the method: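 Filtration scintillation readout of radioligand displacement on U937 extract, measured 1 h post-dosing. Single 25 uM duplicate screen, then singleton concentration series to 50 uM for chemicals passing threshold; DMSO as baseline.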

In experiment [10] the target is human Endothelin Receptor Type A (ETA), EDNRA (gene 1909) (UniProt P25101). Description: NVS_GPCR_hETA: NovaScreen (NVS) G Protein-Coupled Receptor Assay for human Endothelin Receptor Type A (ETA) (AID 2283265). Put shortly:
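Binding of radioligand to membrane protein extracted from SH-SY5Y cells was read by filtration and scintillation after 3 h. Compounds were screened at 25 uM in duplicate, with hits followed up in singleton concentration series to 50 uM.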

Experiment [11] has as its target human Muscarinic, M4 Receptor, CHRM4 (gene 1132) (UniProt P08173). Description: NVS_GPCR_hM4: NovaScreen (NVS) G Protein-Coupled Receptor Assay for human Muscarinic, M4 Receptor (AID 2283274). Put shortly:
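Filter-based scintillation counting of radioligand bound to CHO-expressed human M4 preparations after 1 h; loss of signal fitted versus DMSO. Initial duplicate testing at 25 uM, concentration-response follow-up for actives.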

Experiment [12] addresses Muscarinic acetylcholine receptor M5 (Homo sapiens) (UniProt P08912). The experiment is described as follows: NVS_GPCR_hM5: NovaScreen (NVS) G Protein-Coupled Receptor Assay for human Muscarinic, M5 Receptor (AID 2283275). The gist of the method: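 Chemicals passing a primary duplicate screen at 25 uM were run as singleton concentration series, maximum 50 uM. Displacement of a specific radioligand from CHO-extracted receptor was read by filter scintillation after 1 h, relative to DMSO.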

Experiment [13] has as its target human Neurotensin Receptor (NTS), NTSR1 (gene 4923) (UniProt P30989). The experiment is described as follows: NVS_GPCR_hNTS: NovaScreen (NVS) G Protein-Coupled Receptor Assay for human Neurotensin Receptor (NTS) (AID 2283279). Put shortly: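 Compounds competed with a radiolabelled ligand for binding to CHO-derived human neurotensin receptor; bound signal counted after filtration, 1 h. Screened first at a single concentration of 25 uM in duplicate, then concentration series to 50 uM maximum for actives.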

Experiment [14] has as its target human Adrenergic, Beta 1 Receptor (Adrb1), ADRB1 (gene 153) (UniProt P08588). The experiment is described as follows: NVS_GPCR_hAdrb1: NovaScreen (NVS) G Protein-Coupled Receptor Assay for human Adrenergic, Beta 1 Receptor (Adrb1) (AID 2283258). The gist of the method: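 Membranes/protein extracted from human neuroepithelioma cells, radioligand competition binding read by filtration and scintillation 2 h post-dose. Single 25 uM duplicate screen, then concentration-response follow-up; DMSO as negative control.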

Experiment [15] deals with Beta-2 adrenergic receptor (Homo sapiens) (UniProt P07550). Description: NVS_GPCR_hAdrb2: NovaScreen (NVS) G Protein-Coupled Receptor Assay for human Adrenergic, Beta 2 Receptor (Adrb2) (AID 2283261). Put shortly: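 Compounds screened in duplicate at 25 uM, then actives in concentration series. Human beta-2 receptor from CHO material, cell-free; radioligand displacement after 1 h measured by filtration and scintillation against DMSO baseline.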

Experiment [16] deals with human Dopamine Receptor D2 (DRD2), DRD2 (gene 1813) (UniProt P14416). The experiment is described as follows: NVS_GPCR_hDRD2s: NovaScreen (NVS) G Protein-Coupled Receptor Assay for human Dopamine Receptor D2 (DRD2) (AID 2283266). Put shortly: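 Test compound (25 uM, duplicate in the primary screen; concentration series at follow-up) competed with radioligand for human DRD2 in CHO-derived membrane protein. Filter-based scintillation counting was done 1.5 hours after dosing, with loss of signal analysed against DMSO.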
human Dopamine Receptor D2 (DRD2), DRD2 (gene 1813), sequence (P14416 whole entry, looked up): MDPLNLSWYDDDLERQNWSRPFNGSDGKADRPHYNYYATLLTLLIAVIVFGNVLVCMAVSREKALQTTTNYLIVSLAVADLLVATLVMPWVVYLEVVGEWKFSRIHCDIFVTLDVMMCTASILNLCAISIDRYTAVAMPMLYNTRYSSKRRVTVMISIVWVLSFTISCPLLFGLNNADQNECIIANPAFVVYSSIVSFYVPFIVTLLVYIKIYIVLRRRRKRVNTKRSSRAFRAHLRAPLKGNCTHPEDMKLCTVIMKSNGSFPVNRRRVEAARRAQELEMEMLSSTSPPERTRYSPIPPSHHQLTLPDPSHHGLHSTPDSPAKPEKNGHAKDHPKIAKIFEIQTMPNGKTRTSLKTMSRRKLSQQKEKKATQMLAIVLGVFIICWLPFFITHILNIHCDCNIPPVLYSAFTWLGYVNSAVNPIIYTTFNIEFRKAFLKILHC

In experiment [17] the target is human Leukotriene B4 Receptor 1 (LTB4-BLT1), LTB4R (gene 1241) (UniProt Q15722). The experiment is described as follows: NVS_GPCR_hLTB4_BLT1: NovaScreen (NVS) G Protein-Coupled Receptor Assay for human Leukotriene B4 Receptor 1 (LTB4-BLT1) (AID 2283271). The gist of the method:
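Cell-free human neutrophil receptor preparation, 1 h exposure, radioligand binding read by filter scintillation counting. Single 25 uM duplicate screen, then concentration series topping at 50 uM; binding loss scored against DMSO baseline.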

In experiment [18] the target is human Orphanin, Opioid Related Nociceptin Receptor 1 (ORL1), OPRL1 (gene 4987) (UniProt P41146). Description: NVS_GPCR_hORL1: NovaScreen (NVS) G Protein-Coupled Receptor Assay for human Orphanin, Opioid Related Nociceptin Receptor 1 (ORL1) (AID 2283283). Put shortly: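 Cell-free binding using HEK293-derived receptor protein: radioligand displacement measured by filter scintillation 1 hour after dosing. Primary testing at 25 uM in duplicate, followed by singleton concentration series up to 50 uM; DMSO served as negative control.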

human Neurokinin, NK2 Receptor, TACR2 (gene 6865), sequence (P21452 whole entry, looked up): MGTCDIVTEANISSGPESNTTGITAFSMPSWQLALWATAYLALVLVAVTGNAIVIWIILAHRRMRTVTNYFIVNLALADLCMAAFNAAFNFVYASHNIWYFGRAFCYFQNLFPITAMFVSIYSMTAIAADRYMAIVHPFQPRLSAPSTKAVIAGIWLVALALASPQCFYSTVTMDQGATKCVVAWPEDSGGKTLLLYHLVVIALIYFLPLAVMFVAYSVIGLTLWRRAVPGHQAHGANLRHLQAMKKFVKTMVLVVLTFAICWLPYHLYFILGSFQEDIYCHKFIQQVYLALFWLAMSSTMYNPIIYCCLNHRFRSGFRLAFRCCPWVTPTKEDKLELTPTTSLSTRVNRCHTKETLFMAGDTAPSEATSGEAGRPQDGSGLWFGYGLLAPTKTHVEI
D(1A) dopamine receptor (Homo sapiens), sequence (P21728 whole entry, looked up): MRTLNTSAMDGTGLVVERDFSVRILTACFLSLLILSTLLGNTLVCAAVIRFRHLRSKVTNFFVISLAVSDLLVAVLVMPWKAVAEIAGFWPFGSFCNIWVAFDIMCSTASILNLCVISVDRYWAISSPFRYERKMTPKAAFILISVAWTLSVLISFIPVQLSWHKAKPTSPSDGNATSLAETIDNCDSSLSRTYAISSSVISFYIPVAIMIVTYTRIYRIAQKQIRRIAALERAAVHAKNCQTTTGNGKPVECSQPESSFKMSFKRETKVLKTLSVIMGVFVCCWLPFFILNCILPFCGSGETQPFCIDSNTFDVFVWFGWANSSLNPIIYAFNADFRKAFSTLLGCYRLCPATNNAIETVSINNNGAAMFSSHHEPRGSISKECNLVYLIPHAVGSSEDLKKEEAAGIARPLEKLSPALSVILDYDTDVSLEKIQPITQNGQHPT
human Adrenergic, Alpha 2c Receptor (Adra2C), ADRA2C (gene 152), sequence (P18825 whole entry, looked up): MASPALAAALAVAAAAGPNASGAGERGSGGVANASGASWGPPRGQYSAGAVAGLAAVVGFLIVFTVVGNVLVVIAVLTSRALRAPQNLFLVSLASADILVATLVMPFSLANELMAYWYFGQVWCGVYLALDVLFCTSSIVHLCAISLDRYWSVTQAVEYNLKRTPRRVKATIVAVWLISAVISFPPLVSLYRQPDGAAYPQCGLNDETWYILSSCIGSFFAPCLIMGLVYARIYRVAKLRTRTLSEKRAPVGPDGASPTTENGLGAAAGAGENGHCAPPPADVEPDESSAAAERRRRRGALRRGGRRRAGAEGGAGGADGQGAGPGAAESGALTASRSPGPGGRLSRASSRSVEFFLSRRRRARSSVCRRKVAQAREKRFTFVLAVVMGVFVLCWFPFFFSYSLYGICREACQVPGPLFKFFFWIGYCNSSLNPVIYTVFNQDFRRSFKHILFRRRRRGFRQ
human Dopamine Receptor D4.4 (DRD4.4), DRD4 (gene 1815), sequence (P21917 whole entry, looked up): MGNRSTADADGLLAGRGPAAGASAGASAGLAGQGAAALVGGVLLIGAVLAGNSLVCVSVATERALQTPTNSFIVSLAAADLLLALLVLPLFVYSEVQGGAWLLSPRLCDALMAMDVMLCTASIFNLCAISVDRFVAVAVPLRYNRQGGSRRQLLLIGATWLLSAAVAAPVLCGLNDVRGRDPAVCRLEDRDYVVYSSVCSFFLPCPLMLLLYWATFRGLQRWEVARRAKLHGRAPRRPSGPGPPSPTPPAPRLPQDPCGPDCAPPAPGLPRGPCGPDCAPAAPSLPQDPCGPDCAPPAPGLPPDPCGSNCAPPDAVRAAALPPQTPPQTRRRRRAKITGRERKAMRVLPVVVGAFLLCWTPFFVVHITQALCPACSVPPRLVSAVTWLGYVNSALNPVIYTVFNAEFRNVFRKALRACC
human Muscarinic, M4 Receptor, CHRM4 (gene 1132), sequence (P08173 whole entry, looked up): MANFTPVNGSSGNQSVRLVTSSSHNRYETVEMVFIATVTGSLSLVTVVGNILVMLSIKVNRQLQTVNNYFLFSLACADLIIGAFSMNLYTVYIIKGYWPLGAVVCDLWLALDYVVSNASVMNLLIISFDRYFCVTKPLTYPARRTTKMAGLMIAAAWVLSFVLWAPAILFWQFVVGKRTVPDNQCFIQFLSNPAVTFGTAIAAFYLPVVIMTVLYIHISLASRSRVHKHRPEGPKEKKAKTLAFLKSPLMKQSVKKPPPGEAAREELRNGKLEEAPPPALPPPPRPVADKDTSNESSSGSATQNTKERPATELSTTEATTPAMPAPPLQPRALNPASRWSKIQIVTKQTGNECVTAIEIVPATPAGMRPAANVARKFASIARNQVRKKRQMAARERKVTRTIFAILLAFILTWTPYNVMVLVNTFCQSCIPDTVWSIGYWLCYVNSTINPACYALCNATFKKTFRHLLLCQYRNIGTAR
Muscarinic acetylcholine receptor M5 (Homo sapiens), sequence (P08912 whole entry, looked up): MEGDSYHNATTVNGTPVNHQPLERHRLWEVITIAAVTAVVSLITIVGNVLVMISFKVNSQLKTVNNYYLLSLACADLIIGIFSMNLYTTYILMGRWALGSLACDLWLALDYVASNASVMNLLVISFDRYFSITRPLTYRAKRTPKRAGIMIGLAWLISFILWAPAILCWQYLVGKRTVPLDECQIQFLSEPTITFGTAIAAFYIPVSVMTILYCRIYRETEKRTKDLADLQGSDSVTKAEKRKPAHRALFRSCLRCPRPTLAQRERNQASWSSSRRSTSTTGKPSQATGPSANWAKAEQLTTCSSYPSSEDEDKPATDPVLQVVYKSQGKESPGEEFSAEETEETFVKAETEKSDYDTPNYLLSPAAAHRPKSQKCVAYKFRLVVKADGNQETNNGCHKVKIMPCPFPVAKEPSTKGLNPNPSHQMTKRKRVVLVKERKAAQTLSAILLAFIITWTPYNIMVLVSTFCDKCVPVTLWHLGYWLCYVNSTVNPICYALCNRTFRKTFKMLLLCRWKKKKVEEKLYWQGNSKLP
human Leukotriene B4 Receptor 1 (LTB4-BLT1), LTB4R (gene 1241), sequence (Q15722 whole entry, looked up): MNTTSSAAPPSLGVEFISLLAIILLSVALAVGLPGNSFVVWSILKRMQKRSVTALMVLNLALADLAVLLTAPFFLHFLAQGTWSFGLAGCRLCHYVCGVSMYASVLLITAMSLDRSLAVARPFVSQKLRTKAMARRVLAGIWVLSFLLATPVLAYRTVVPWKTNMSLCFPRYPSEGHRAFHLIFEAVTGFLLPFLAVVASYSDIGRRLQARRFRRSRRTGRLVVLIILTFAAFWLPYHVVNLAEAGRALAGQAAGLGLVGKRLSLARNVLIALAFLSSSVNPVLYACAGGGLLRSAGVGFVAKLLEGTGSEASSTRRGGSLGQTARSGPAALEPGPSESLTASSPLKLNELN
human Purinergic Receptor P2Y, P2RY1 (gene 5028), sequence (P47900 whole entry, looked up): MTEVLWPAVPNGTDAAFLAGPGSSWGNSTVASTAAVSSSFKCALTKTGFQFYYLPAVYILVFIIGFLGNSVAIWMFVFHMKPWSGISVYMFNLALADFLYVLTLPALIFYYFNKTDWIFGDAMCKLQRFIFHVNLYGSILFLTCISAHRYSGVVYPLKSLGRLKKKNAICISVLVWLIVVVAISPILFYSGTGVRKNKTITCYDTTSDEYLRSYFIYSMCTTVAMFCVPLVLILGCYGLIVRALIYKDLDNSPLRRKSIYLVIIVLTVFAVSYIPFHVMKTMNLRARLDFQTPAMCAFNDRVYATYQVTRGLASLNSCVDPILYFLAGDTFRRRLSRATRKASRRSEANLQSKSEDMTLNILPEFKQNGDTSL

For the compound `Cc1[nH]nc2c1N=C(c1ccccc1Cl)c1cc([N+](=O)[O-])ccc1N2`, the compound was called inactive in [1].
For the compound `CCCCCc1ccc(O)cc1`, in experiment [2], the result was inactive.
Take `CC1=NN(c2ccccc2)C(=O)C1`: in [3], the compound was called inactive.
On to `O=C(CCCN1CCC(O)(c2ccc(Cl)cc2)CC1)c1ccc(F)cc1`, for which the compound was classed as inactive in experiment [4] and in experiment [2].
As to `CCCCCCCCC(C)=O`, the result in experiment [5] was inactive.
Turning to `CCCCCCCCCCCCOS(=O)(=O)O`, the AC50 in [1] was 16.4 µM (active); in experiment [6], 25 µM (active); in [5] it was 37.6 µM (active); in experiment [8], 18.6 µM (active); in [3] it was 7.92 µM (active). In addition, the compound was classed as inactive in experiment [7] and in experiment [9].
`NS(=O)(=O)O`: the compound was classed as inactive in experiment [3].
As for `CCCCc1oc2ccccc2c1C(=O)c1cc(I)c(OCCN(CC)CC)c(I)c1`, the AC50 in [6] was 18.9 µM (active); in [10], 0.59 µM (active); in experiment [11], 4.41 µM (active); in experiment [12], 4.86 µM (active); in experiment [2], 11.4 µM (active); in experiment [13], 7.41 µM (active).
In the case of `C[C@]12CC[C@@H]3c4ccc(O)cc4CC[C@H]3[C@@H]1C[C@@H](O)[C@@H]2O`, the result in [3] was inactive.
Still for that read-out and setting: the value for `CCC(=O)O` was “inactive”.
For `CC(C)(C)c1ccc(O)c(O)c1`, the AC50 in experiment [5] was 25 µM (active); in [2], 16 µM (active). The outcome in [2] was inactive.
Consider `C/C=C/C(=O)C1=C(C)CCCC1(C)C`, for which the result in [5] was inactive.
For the compound `N=C(N)c1ccc(OCCCCCOc2ccc(C(=N)N)cc2)cc1`, the half-maximal activity concentration (AC50) is 20.4 µM (active) in experiment [14]; 7.57 µM (active) in experiment [1]; 21.9 µM (active) in experiment [15]; 12.3 µM (active) in experiment [5]; 2.83 µM (active) in experiment [11]; 8.19 µM (active) in experiment [12]. Also, the half-maximal activity concentration (AC50) in experiment [8] is 8.49 µM (active); in [18] it was 27.8 µM (active). The result in experiment [16], in experiment [17] and in experiment [2] was inactive.

What is called AC50 is the concentration giving half of the maximal activity seen.
